# According to the supplement of paper PMC11219838:
# Unmarked numbers belong to inactive results.
# Tested on: Ditylenchus dipsaci
# Assay: proportion of mobile D. dipsaci (mixed stage) relative to DMSO control (fraction of DMSO control); higher = more viable, less nematicidal, active = 0.86 or less; extreme values may be limits of the assay
# Conditions: 60 µM; 5 days; temperature: 20 °C
# Procedure, shortened: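 Mobility, expressed relative to DMSO controls, is the mean of two biological replicates. The test organisms were D. dipsaci grown on pea plants in Gamborg B-5 agar and extracted into water by filter funnel, with about 20 added per well of a 96-well plate in distilled water. Compound was pinned to 60 µM final (0.6% v/v DMSO), plates were sealed and shaken at 200 rpm for 5 days at 20 °C, and mobile worms were scored under a microscope once 2 µL 1 M NaOH had been added.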
row,SMILES,proportion of mobile D. dipsaci
1,CC(Oc1ccc(C(C)(C)C)cc1)c1nc(-c2ccncc2)no1 (centres undefined),1
2,Clc1ccc(CSc2nnc(-c3ccc(Cl)cc3)o2)cc1,1
3,N#Cc1ccccc1CSc1nnc(-c2ccco2)o1,1
4,CC(=O)Nc1cccc(-c2nnc(SCc3ccc(F)cc3)o2)c1,1
5,COc1ccc(Cl)cc1-c1noc(COc2ccccc2C)n1,1
6,Cc1cc(NC(=O)CSc2nnc(-c3ccccc3Cl)o2)no1,1
7,COc1ccc(-c2noc(-c3cccc(F)c3)n2)cc1,1
8,Cc1cccc(-c2nnc(SCC(=O)Nc3ccccc3F)o2)c1,1
9,Cc1ccc(OCc2nc(-c3ccc4c(c3)OCO4)no2)cc1C,1
10,COc1nc(-c2ccc(Cl)cc2)ccc1-c1noc(-c2ccncc2)n1,1
11,COc1ccc(Cl)cc1-c1nnc(SCC(=O)Nc2nccs2)o1,1
12,Cc1ccc(-c2nc(-c3cccnc3)no2)cc1Cl,1
13,CC(C)(C)c1ccc(-c2noc(COc3ccccc3)n2)cc1,1
14,Cc1cccc(-c2nnc(SCC(=O)Nc3ccc(Br)c(C)c3C)o2)c1,1
15,Cn1c(SCc2nc(-c3cccs3)no2)nnc1-c1ccco1,1
16,COc1cccc(-c2noc(COc3ccc4ccccc4c3)n2)c1,1
17,Brc1ccc(-c2noc(-c3ccc4c(c3)OCO4)n2)cc1,1
18,Brc1ccc(-c2nc(-c3cccnc3)no2)cc1,1
19,Cc1cc(OCc2nc(-c3ccccc3)no2)ccc1Cl,1
20,Cc1cc(C)c(NC(=O)CSc2nnc(-c3ccc(Br)cc3)o2)c(C)c1,1

row,SMILES,proportion of mobile D. dipsaci
1,CCOC(=O)c1c(NC(=O)CSc2nnc(-c3ccc(Cl)cc3)o2)sc(C)c1C,1
2,Cc1ccc(OCc2nc(-c3ccc(Cl)cc3)no2)c(C)c1,1
3,COc1ccc(OC(C)c2nc(-c3ccccn3)no2)cc1 (centres undefined),1
4,COc1ccc(-c2noc(-c3cc(C)ccc3C)n2)cc1,1
5,CC(C)(C)NC(=O)c1ccccc1-c1nc(-c2ccccc2)no1,1
6,COc1ccccc1-c1nnc(SCc2ccccc2C)o1,1
7,Fc1ccc(-c2noc(COc3ccccc3)n2)cc1,1
8,CCOc1nc(-c2ccc(C)cc2)ccc1-c1noc(-c2ccncc2)n1,1
9,Brc1ccc(CSc2nnc(-c3ccncc3)o2)cc1,1
10,Fc1ccc(-c2nc(-c3ccc(Cl)cc3)no2)cc1,1
11,O=C(CSc1nnc(-c2cccc(Cl)c2)o1)Nc1ccccc1,1
12,COc1cccc(NC(=O)c2ccccc2-c2nc(-c3ccc(F)cc3)no2)c1,1
13,CCc1ccc(OCc2nc(-c3ccc(C)cc3)no2)cc1,1
14,CCC(=O)Nc1ccccc1-c1nc(-c2ccncc2)no1,1
15,c1cncc(-c2noc(COc3cccc4ccccc34)n2)c1,1
16,CNC(=O)c1ccccc1-c1nc(-c2ccccc2Cl)no1,1
17,Cc1ccc(OCc2nc(-c3ccc(Br)o3)no2)cc1C,1
18,Cc1cccc(OCc2nc(-c3ccccc3Cl)no2)c1,1
19,O=C(CSc1nnc(-c2ccccc2Cl)o1)Nc1ccccn1,1
